Only some compounds are listed: those with a hit (about 1.2% of all), similar ones and a draw of the others.
RGS16-Gao: RGS16-Galphao interaction regulator (human). bead-based flow cytometry RGS16-Galphao binding, fluorescence; actives lie on both sides. binding response (% of control), % at 10 µM. O15492+P09471. 220,000 tested, 0.38% active;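 also: Galphao activated by GDP with aluminum fluoride before binding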
Avidin bead fluor: avidin bead compound fluorescence profile; Avidin beads, compound fluorescence 488/530 nm, flow cytometry; hits give high values; fluorescence (KMESF) at 10 µM; 220,000 tested, 0.38% active; AID 1775; in the data active = fluorescence above about 47
GSH bead fluor: GSH bead compound fluorescence profile | GSH beads flow cytometry, compound fluorescence 488/530 nm; hits give high values | fluorescence (KMESF) at 10 µM | 190,000 tested, 0.25% active; in the data active = fluorescence above about 89;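 also: glutathione beads carrying GST-tagged Bcl family fusion proteins plus one bare bead set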
RGS4-Gao reg: modulates binding of RGS4 to human Galphao; P09471; Multiplexed bead flow cytometry; actives lie on both sides; binding response (% of control), % at 10 µM; 220,000 tested, 0.33% active; in the data active = binding response below about 49% or above about 150%; inactive = in between;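 also: fluorescent Galphao activated with aluminum fluoride binding bead-coupled RGS4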
Target sequence (P09471 whole entry, looked up): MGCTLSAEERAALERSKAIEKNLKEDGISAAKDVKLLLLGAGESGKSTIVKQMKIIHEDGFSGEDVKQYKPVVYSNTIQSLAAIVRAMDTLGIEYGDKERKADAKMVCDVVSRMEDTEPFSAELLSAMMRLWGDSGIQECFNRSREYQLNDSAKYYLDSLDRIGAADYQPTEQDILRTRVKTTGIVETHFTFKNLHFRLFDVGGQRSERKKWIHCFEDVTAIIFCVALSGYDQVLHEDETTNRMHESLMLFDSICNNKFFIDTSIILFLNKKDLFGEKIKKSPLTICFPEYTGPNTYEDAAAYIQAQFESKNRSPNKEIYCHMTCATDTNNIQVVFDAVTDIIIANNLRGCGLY
RGS7-Gao: modulates binding of RGS7 to human Galphao. P09471. Multiplexed bead flow cytometry; actives lie on both sides. binding response (% of control), % at 10 µM. 220,000 tested, 0.35% active. AID 1439; in the data active = binding response below about 49% or above about 150%; inconclusive = no clear call, values can overlap the other calls; inactive = in between;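 also: fluorescent Galphao held in activated GDP-AlF4 state binding bead-coupled RGS7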
RGS8-Gao: human RGS8-Galphao interaction regulation; P09471; multiplexed bead flow cytometry, RGS8-Galphao binding; actives lie on both sides; response (percent of control binding), % at 10 µM; 220,000 tested, 0.34% active; AID 1423; in the data active = response below about 60% or above about 140%; inactive = in between;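 also: Galphao activated as the GDP aluminium fluoride complex binding bead-coupled RGS8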
RGS-Gao: regulators of human RGS4-Galphao interaction. shares compounds with RGS16-Gao. multiplexed bead flow cytometry, RGS–Galpha-o binding. RGS4–Galpha-o binding response, % at 10 µM. 1,600 tested, 99% active. AID 1504;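 also: fluorescently labeled Galpha-o bound to GDP with aluminium fluoride binding biotinylated RGS beads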
Avidin counter: interferes with biotinylated probe binding to avidin beads | shares compounds with RGS16-Gao | streptavidin beads, fluorescein-biotin binding, flow cytometry | inhibition, % at 10 µM | 1,700 tested, under 10 active | AID 1783;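 active = inhibition above 50%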;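 also: median green fluorescence of gated singlet beads compared with DMSO control wells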
RGS8-Gao single: confirmation of regulators of human RGS8-Galphao interaction. binding response (% of control), % at 10 µM. 1,700 tested, 3% active. bead-based flow cytometry RGS8-Galphao binding, fluorescence; actives lie on both sides. shares compounds with RGS16-Gao; in the data active = binding response below about 72% or above about 130%; inactive = in between;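 also: Galphao activated as GDP AlF4 complex before binding bead RGS8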
RGS7-Gao single: RGS7-Galphao interaction regulation, single point confirmation; response (percent of control binding), % at 10 µM; bead-based flow cytometry RGS7-Galphao binding; actives lie on both sides; shares compounds with RGS16-Gao; 1,700 tested, 7.8% active; in the data active = response below about 75% or above about 130%; inactive = in between;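 also: fluorescent Galphao activated with GDP and aluminum fluoride binding bead-coupled RGS7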
RGS16-Gao single: RGS16-Galphao interaction regulation, single point confirmation; shares compounds with RGS16-Gao; bead-based flow cytometry, RGS16-Galphao binding; actives lie on both sides; response (% of control binding), % at 10 µM; 1,700 tested, 4% active; AID 1838; in the data active = response below about 74% or above about 130%; inactive = in between;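 also: Galphao activated as the GDP aluminium fluoride complex binding bead-coupled RGS16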
RGS4-Gao confirm: RGS4-Galphao interaction regulation, single point confirmation; binding response (% of control), % at 10 µM; 1,700 tested, 4% active; RGS4-Galphao binding, multiplexed bead flow cytometry; actives lie on both sides; shares compounds with RGS16-Gao; in the data active = binding response below about 74% or above about 130%; inactive = in between
RGS19-Gao single: confirmation of regulators of human RGS19-Galphao interaction | shares compounds with RGS16-Gao | bead-based flow cytometry RGS19-Galphao binding; actives lie on both sides | response (percent of control binding), % at 10 µM | 1,700 tested, 5% active | AID 1841; in the data active = response below about 50% or above about 160%; inactive = in between
Target sequence (P09471 whole entry, looked up): as above
Target sequence (P49795 whole entry, looked up): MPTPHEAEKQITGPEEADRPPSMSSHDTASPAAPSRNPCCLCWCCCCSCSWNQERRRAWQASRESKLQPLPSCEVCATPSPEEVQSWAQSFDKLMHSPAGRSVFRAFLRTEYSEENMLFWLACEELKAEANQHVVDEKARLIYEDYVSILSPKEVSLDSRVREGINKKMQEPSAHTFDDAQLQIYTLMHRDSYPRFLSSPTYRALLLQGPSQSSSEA
Hits are given with their value; – = inactive; ? = inconclusive; · = not tested or not shown; [ ] = remark or other dose. Unless noted, no rule for the calls is given here.

SMILES	RGS16-Gao	Avidin bead fluor	GSH bead fluor	RGS4-Gao reg	RGS7-Gao	RGS8-Gao	RGS-Gao	Avidin counter	RGS8-Gao single	RGS7-Gao single	RGS16-Gao single	RGS4-Gao confirm	RGS19-Gao single
COc1ccc(Cl)cc1C(=O)Nc1ccc(NC(=O)C(C)C)cc1	–	–	–	–	?	–	·	·	·	·	·	·	·
COCCN(C(=S)Nc1ccc(C)cc1C)C(C)c1ccco1 (stereo not given)	–	–	–	160[activator]	–	164[activator]	·	–	–	–	–	–	–
COc1ccc2[nH]c(=O)c(CN(C(=O)c3cccnc3)c3ccccc3C)cc2c1	280.3[activator]	118	·	306.8[activator]	?	142.0[activator]	·	–	–	56.1	72.7	72.1	39.2
COc1cc(CNc2ncn[nH]2)ccc1OCc1cccc(C)c1	–	–	–	–	–	–	·	·	·	·	·	·	·
Cc1cc(NC(=O)CSc2nc(-c3ccccc3)cs2)no1	·	·	–	·	·	·	·	–	–	–	–	–	–
COc1ccc(/C(O)=C2\C(=O)C(=O)N(Cc3ccco3)C2c2cc(OC)ccc2OC)cc1 (stereo not given)	21	–	–	31	26	24	·	–	–	–	–	–	–
CCSc1nnc(Nc2ccccc2)s1	21	–	–	15	25	42	·	–	–	–	–	–	–
CC(=O)Nc1ccc(-n2nnnc2SCC(=O)NCc2cccs2)cc1	–	–	–	–	–	–	·	·	·	·	·	·	·
CCOC(=O)CC(NC(=O)CCc1c(C)nc2ncnn2c1C)c1ccc(C)cc1 (stereo not given)	–	–	–	–	–	–	·	·	·	·	·	·	·
COc1ccccc1OCc1csc(NC(=O)c2ccco2)n1	–	–	–	-19	-7.5	3.4	·	–	–	–	–	–	–
COc1ccc(CNC(=O)C2CSC(c3ccc(OC)cc3)N2C(C)=O)cc1 (stereo not given)	–	123	–	–	216.6[activator]	–	105.7	–	–	–	–	–	–
COc1ccccc1CNC(=O)CSc1nc2nc(C)cc(C)n2n1	–	–	–	–	–	–	·	·	·	·	·	·	·
Cc1cc(C)c2oc(C(=O)Nc3ccc(S(=O)(=O)N4CCCC(C)C4)cc3)cc(=O)c2c1 (stereo not given)	–	93	–	152.5[activator]	168.4[activator]	–	·	–	–	–	–	–	–
COc1ccc(-c2nnc(SCC(=O)c3[nH]c(C)c(C(C)=O)c3C)o2)cc1	179.5[activator]	–	–	175.1[activator]	–	–	·	–	–	–	–	–	–
C/C(=C/C(=O)O)C(=O)Nc1cccc(C(F)(F)F)c1	–	–	–	–	–	–	·	·	·	·	·	·	·
CC1CCN(C(=O)c2ccc(NS(C)(=O)=O)cc2)CC1	·	·	–	·	·	·	·	–	–	–	–	–	–
COc1ccc(-c2cnn(-c3ccccc3)c2N)cc1OC	–	–	–	–	–	–	·	·	·	·	·	·	·
CC1(C)Cc2cccc(OCC(=O)Nc3cc(C(F)(F)F)ccc3N3CCOCC3)c2O1	–	141	–	–	226[activator]	–	118	–	–	–	–	–	–
Cc1cccc(N/N=C(\C=N\N)C(=O)c2ccc(Br)cc2)c1	–	–	–	–	–	–	·	·	·	·	·	·	·
O=C(C1CCN(S(=O)(=O)c2ccc(F)cc2)CC1)N1CCOCC1	–	110	–	–	167.6[activator]	–	115.1	–	–	–	–	–	–
O=C(COC(=O)Cc1cccc(C(F)(F)F)c1)Nc1ccc2c(c1)OCCO2	–	–	–	–	–	–	·	·	·	·	·	·	·
Nc1sc(-c2ccccc2)c(Cc2ccccc2)c1C(=O)O	–	–	–	–	–	–	·	·	·	·	·	·	·
CCOC(=O)/C(C#N)=C/Nc1ccsc1C(=O)OC	–	–	·	–	?	–	·	·	·	·	·	·	·
Cc1cc(C)c2c(c1)/C(=c1/sc3n(c1=O)CN(c1ccccc1)CN=3)C(=O)N2	–	–	·	–	?	–	·	·	·	·	·	·	·
O=C(N[C@@H](Cc1ccc(O)cc1)C(=O)O)c1ccc(C(F)(F)F)cc1	–	–	–	–	152[activator]	–	138	–	–	–	–	–	–
SMILES	RGS16-Gao	Avidin bead fluor	GSH bead fluor	RGS4-Gao reg	RGS7-Gao	RGS8-Gao	RGS-Gao	Avidin counter	RGS8-Gao single	RGS7-Gao single	RGS16-Gao single	RGS4-Gao confirm	RGS19-Gao single
CCCCN(CCCC)S(=O)(=O)c1ccc(NC(=O)c2ccc([N+](=O)[O-])cc2Cl)cc1	304[activator]	–	–	–	–	–	113	–	–	–	–	–	–
Cc1nc(CC(=O)c2ccc(O)c(C)c2O)cs1	–	–	·	–	?	–	·	·	·	·	·	·	·
N=C1C2=C3Sc4ccccc4N3CCCC2=NN1c1cccc(S(=O)(=O)O)c1	-6.4	–	·	-11	?	8.6	·	–	–	–	–	–	–
C/C(Cc1ccccc1)=N\NC(=O)CNC(=O)c1ccccc1O	–	–	·	–	?	–	·	·	·	·	·	·	·
O=C(O)c1ccccc1S(=O)(=O)NCC(O)COC1CCCCC1 (stereo not given)	–	–	–	–	–	–	·	·	·	·	·	·	·
O=C(NC(=O)c1ccccc1O)c1ccc(C(F)(F)F)cc1	–	–	·	–	?	–	·	·	·	·	·	·	·
O=S(=O)(N1CCCCC1)N1CCN(c2ccccc2F)CC1	–	70	–	–	156[activator]	–	105	–	–	–	–	–	–
CC1=CC(C)(C)Nc2ccccc21	13.1	–	–	–	–	–	76.5	–	–	–	–	–	–
COC(=O)c1ccccc1NC(=O)/C=C/C(=O)O	34.5	–	–	–	–	–	86.6	–	–	–	–	–	–
O=C(c1ccc(CNS(=O)(=O)c2ccc(Br)cc2)cc1)N1CCCC1	–	–	–	–	–	–	·	·	·	·	·	·	·
Nc1c(C(=O)NCC2CCCO2)sc2nc3c(c(-c4ccco4)c12)CC/C3=C\c1ccco1 (stereo not given)	–	–	–	–	44	–	73	–	70	52	70	–	24
Cc1ccc(C(=O)N/N=C/C=C/c2ccccc2)o1	–	–	–	–	229.9[activator]	–	112.8	–	–	–	–	–	–
